The results in this text go back to publication PMC7862700, “An all-to-all approach to the identification of sequence-specific readers for epigenetic DNA modifications on cytosine”.

Holding throughout (test): DAPPL (digital affinity profiling via proximity ligation, sequencing); 10 mM Tris-HCl pH 7.5, 50 mM NaCl, 1 mM DTT, 4% glycerol, room temperature, 30 min; GST-TFs on glutathione beads, 16-mer random dsDNA library, 0.1% formaldehyde crosslink after washing; high values mean tight binding
The target of experiment [1] is T1, FEV (Homo sapiens, UniProt Q99581 1-238).
T1 sequence: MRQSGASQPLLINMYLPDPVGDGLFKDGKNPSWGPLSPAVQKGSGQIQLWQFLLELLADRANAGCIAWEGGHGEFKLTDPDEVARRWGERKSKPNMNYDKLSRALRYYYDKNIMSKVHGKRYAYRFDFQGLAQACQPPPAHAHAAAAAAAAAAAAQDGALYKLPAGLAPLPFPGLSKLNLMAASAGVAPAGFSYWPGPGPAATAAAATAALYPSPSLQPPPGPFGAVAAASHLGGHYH
The conditions noted are these: protein: recombinant; tags: N-terminal GST; dsDNA, one strand shown. An outline of the steps: (§1)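 After expression in yeast as GST fusions, human transcription factors were bound to glutathione beads, DNA-barcoded and mixed with a tag-only sample. The pools were incubated with 200 nmole of a 16-mer random double-stranded DNA library in Tris/NaCl/DTT/glycerol buffer (30 min, room temperature), washed and crosslinked with 0.1% formaldehyde. Proximity ligation with BsaI/T4 ligase ran for 1 h at 37 °C, before PCR amplification and sequencing on an Illumina NextSeq500. Binding signal is a hexamer's read frequency for a factor divided by its frequency for the tag-only sample.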

The target in experiment [2] is ETV5 (Homo sapiens, UniProt P41161 1-510). The conditions noted are these: protein: recombinant; tags: N-terminal GST; dsDNA, one strand shown. An outline of the steps: as §1
For experiment [3], the target named is HSF1 (Homo sapiens, UniProt Q00613 1-529). Conditions: protein: recombinant; tags: N-terminal GST; chain copies: 3; dsDNA, one strand shown. The essentials:
as §1

The target in experiment [4] is T2, SPIC (Homo sapiens, UniProt Q8N5J4 1-248).
T2 sequence: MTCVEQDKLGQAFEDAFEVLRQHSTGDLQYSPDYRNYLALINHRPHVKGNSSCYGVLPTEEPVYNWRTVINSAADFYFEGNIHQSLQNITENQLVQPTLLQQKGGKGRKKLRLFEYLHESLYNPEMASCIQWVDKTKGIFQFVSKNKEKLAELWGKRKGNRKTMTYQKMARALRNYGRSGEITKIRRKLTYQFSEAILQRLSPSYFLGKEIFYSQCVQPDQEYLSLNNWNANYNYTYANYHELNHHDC
The conditions noted are these: protein: recombinant; tags: N-terminal GST; dsDNA, one strand shown. An outline of the steps: as §1

In experiment [5] the target is ELF4 (Homo sapiens, UniProt Q99607 1-663). Conditions: protein: recombinant; tags: N-terminal GST; dsDNA, one strand shown. The essentials:
as §1

The target of experiment [6] is T3, ELK4 (Homo sapiens, UniProt P28324-2 1-405).
T3 sequence: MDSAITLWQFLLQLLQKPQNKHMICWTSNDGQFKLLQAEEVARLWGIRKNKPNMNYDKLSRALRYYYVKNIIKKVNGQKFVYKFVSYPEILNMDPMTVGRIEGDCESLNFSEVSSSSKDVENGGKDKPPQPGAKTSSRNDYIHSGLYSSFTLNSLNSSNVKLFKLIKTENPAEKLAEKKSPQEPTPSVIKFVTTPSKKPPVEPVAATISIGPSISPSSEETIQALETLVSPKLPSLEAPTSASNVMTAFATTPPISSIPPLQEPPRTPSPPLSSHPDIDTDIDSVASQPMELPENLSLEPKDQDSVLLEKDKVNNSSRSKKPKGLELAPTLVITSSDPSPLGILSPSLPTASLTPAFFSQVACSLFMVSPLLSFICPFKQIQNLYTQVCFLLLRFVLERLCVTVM
The conditions noted are these: protein: recombinant; tags: N-terminal GST; dsDNA, one strand shown. An outline of the steps: as §1

The target in experiment [7] is T4, ETV2 (Homo sapiens, UniProt O00321 1-342).
T4 sequence: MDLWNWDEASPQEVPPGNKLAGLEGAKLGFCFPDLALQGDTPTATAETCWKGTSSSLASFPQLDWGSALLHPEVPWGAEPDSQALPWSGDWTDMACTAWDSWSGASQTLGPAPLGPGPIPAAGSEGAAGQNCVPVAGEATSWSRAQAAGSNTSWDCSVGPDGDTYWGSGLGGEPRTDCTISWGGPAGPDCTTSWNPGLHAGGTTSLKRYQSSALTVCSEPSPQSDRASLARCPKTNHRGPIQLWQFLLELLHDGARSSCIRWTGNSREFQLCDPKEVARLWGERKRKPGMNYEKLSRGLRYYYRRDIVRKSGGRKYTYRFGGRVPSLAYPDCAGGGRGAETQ
Conditions: protein: recombinant; tags: N-terminal GST; dsDNA, one strand shown. An outline of the steps: as §1

Experiment [8] deals with T5, ELF3 (Homo sapiens, UniProt P78545 1-371).
T5 sequence: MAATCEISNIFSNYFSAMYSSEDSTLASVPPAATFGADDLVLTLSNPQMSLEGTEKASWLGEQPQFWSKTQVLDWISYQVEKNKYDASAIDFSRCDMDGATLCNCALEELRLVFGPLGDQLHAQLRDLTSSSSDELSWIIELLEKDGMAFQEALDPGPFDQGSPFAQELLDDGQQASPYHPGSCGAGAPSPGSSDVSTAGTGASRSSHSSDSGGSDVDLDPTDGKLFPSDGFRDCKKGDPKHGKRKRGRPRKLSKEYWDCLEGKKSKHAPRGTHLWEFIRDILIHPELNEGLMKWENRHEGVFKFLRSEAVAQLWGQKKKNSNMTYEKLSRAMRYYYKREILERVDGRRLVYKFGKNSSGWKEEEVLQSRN
The conditions noted are these: protein: recombinant; tags: N-terminal GST; dsDNA, one strand shown. The essentials: as §1

Experiment [9] addresses CRX (Homo sapiens, UniProt O43186 1-299). Conditions: protein: recombinant; tags: N-terminal GST; dsDNA, one strand shown. An outline of the steps: as §1
In experiment [10] the target is ETV1 (Homo sapiens, UniProt P50549 1-477). Conditions: protein: recombinant; tags: N-terminal GST; dsDNA, one strand shown. The essentials: as §1
The target of experiment [11] is T6, ERF (Homo sapiens, UniProt P50548 1-548).
T6 sequence: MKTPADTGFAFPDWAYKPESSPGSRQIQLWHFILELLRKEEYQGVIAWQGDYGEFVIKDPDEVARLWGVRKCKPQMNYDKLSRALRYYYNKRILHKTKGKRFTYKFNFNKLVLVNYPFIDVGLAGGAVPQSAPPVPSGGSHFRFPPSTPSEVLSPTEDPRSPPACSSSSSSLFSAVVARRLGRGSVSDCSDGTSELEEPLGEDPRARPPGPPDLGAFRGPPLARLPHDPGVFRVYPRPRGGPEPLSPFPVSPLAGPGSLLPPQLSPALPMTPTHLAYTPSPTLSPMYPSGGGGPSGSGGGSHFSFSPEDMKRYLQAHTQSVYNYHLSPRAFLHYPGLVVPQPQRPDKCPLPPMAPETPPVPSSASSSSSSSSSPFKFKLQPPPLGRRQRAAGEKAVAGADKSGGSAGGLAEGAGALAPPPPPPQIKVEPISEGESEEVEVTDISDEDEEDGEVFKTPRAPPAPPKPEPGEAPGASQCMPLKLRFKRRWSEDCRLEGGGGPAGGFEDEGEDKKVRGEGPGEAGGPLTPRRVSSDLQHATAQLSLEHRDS
The conditions noted are these: protein: recombinant; tags: N-terminal GST; dsDNA, one strand shown. The essentials:
as §1

Experiment [12] concerns the target T7, ETV3L (Homo sapiens, UniProt Q6ZN32 1-361).
T7 sequence: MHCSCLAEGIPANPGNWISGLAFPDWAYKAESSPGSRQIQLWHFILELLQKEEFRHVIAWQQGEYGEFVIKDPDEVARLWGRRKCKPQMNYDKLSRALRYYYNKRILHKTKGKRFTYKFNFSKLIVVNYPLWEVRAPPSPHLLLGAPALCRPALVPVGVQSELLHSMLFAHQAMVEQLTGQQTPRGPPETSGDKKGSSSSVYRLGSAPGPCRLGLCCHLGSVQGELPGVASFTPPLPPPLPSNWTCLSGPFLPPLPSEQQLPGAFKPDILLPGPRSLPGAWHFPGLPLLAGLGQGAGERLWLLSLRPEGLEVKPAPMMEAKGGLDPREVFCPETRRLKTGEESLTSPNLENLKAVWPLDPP
Conditions: protein: recombinant; tags: N-terminal GST; dsDNA, one strand shown. An outline of the steps:
as §1

The target of experiment [13] is T8, ETS2 (Homo sapiens, UniProt P15036 1-469).
T8 sequence: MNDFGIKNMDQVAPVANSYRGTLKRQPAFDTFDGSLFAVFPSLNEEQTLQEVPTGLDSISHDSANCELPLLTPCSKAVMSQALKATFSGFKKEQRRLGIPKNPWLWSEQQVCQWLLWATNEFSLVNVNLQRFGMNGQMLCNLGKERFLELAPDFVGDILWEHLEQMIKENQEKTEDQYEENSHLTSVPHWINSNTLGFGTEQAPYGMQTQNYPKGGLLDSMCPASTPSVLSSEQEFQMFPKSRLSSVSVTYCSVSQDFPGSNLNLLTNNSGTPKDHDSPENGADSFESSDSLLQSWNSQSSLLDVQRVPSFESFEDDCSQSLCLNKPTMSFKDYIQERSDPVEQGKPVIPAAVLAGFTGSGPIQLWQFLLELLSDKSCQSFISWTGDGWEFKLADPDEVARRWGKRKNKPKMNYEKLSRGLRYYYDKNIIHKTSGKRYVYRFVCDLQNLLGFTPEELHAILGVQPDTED
The conditions noted are these: protein: recombinant; tags: N-terminal GST; dsDNA, one strand shown. The essentials:
as §1

In experiment [14] the target is T9, SPDEF (Homo sapiens, UniProt O95238 1-335).
T9 sequence: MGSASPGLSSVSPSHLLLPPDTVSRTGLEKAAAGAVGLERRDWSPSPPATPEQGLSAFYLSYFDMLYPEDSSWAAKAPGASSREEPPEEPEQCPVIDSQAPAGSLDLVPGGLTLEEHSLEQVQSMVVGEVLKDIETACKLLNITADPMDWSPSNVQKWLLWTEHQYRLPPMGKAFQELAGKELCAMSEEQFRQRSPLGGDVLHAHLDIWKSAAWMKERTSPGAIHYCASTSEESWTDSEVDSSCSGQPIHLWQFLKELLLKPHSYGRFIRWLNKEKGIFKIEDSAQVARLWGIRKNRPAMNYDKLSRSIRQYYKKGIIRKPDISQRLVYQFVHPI
Conditions: protein: recombinant; tags: N-terminal GST; dsDNA, one strand shown. The essentials:
as §1

Experiment [15] has as its target T10, ETV7 (Homo sapiens, UniProt Q9Y603 1-341).
T10 sequence: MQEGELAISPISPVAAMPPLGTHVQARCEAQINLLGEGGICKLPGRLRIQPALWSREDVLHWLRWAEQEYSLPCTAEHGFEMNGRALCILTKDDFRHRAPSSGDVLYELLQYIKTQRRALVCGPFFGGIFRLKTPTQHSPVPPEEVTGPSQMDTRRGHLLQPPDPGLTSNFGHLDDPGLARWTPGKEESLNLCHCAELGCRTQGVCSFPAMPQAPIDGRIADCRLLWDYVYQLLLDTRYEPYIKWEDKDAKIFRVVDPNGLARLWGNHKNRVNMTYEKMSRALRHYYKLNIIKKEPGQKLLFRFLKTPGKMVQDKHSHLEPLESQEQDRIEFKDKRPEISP
Conditions: protein: recombinant; tags: N-terminal GST; dsDNA, one strand shown. An outline of the steps: as §1

In experiment [16] the target is T11, ELF5 (Homo sapiens, UniProt Q9UKW6-2 1-255).
T11 sequence: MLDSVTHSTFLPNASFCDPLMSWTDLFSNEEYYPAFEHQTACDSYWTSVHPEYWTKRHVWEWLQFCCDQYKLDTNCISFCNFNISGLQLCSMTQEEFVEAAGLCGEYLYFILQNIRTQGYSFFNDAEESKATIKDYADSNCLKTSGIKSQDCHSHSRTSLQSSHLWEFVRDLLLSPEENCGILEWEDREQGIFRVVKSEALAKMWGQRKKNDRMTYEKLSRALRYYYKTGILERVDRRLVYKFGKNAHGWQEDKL
The conditions noted are these: protein: recombinant; tags: N-terminal GST; dsDNA, one strand shown. The essentials:
as §1

For experiment [17], the target named is T12, ETV3 (Homo sapiens, UniProt P41162-2 1-143).
T12 sequence: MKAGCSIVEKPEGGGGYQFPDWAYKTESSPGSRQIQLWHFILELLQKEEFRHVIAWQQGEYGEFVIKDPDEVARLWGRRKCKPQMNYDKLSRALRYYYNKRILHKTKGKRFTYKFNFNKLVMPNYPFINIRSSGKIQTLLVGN
The conditions noted are these: protein: recombinant; tags: N-terminal GST; dsDNA, one strand shown. An outline of the steps:
as §1

The target in experiment [18] is ETV6 (Homo sapiens, UniProt P41212 1-452). The conditions noted are these: protein: recombinant; tags: N-terminal GST; dsDNA, one strand shown. An outline of the steps: as §1
Chain of ETV6 (P41212 whole entry): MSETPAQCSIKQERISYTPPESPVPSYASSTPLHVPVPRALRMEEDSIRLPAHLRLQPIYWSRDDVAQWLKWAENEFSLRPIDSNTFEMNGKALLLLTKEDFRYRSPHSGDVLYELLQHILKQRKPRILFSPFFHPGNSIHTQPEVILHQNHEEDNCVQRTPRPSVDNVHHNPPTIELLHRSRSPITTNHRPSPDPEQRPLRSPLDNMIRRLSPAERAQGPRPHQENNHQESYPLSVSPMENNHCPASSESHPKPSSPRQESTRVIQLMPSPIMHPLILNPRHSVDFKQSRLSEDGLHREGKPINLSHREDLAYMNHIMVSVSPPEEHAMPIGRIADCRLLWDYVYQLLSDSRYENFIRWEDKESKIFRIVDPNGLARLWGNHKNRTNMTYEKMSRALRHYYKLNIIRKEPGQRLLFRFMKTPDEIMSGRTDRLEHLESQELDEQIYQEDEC

Chain of CRX (O43186 whole entry): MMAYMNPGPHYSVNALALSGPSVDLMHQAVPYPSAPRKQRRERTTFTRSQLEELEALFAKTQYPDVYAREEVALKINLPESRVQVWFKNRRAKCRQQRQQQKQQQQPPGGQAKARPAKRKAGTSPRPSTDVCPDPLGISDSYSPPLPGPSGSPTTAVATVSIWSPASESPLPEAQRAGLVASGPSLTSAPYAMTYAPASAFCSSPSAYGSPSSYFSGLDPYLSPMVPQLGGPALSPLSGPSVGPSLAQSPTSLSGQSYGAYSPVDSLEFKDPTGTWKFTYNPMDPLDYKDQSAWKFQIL
Chain of ETV5 (P41161 whole entry): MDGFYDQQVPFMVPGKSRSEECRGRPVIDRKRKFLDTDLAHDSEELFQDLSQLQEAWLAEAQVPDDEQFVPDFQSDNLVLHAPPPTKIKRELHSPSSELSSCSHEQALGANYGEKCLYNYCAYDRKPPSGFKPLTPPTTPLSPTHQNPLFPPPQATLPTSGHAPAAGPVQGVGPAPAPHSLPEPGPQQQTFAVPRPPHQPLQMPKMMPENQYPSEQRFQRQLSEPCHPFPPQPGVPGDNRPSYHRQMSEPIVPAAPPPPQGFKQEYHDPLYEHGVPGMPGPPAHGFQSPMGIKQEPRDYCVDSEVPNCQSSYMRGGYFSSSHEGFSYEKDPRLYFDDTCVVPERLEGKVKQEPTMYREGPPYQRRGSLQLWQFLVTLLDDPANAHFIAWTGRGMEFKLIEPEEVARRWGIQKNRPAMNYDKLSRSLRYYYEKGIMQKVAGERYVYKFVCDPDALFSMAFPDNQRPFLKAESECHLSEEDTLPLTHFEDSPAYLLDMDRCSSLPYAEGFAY
Chain of HSF1 (Q00613 whole entry): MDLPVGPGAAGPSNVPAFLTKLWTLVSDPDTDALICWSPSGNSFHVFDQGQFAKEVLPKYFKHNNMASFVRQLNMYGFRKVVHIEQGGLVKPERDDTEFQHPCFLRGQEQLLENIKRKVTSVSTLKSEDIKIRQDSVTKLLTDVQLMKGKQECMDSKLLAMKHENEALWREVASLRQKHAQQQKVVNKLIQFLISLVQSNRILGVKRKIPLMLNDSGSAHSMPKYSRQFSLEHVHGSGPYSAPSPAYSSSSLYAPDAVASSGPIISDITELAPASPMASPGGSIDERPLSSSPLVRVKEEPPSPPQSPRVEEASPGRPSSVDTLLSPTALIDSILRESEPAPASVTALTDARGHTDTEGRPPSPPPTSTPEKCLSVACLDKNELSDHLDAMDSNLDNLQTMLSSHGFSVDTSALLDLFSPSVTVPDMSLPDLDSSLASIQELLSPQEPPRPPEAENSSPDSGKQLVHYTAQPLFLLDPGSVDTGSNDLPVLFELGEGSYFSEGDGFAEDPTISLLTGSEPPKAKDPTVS
Chain of ETV1 (P50549 whole entry): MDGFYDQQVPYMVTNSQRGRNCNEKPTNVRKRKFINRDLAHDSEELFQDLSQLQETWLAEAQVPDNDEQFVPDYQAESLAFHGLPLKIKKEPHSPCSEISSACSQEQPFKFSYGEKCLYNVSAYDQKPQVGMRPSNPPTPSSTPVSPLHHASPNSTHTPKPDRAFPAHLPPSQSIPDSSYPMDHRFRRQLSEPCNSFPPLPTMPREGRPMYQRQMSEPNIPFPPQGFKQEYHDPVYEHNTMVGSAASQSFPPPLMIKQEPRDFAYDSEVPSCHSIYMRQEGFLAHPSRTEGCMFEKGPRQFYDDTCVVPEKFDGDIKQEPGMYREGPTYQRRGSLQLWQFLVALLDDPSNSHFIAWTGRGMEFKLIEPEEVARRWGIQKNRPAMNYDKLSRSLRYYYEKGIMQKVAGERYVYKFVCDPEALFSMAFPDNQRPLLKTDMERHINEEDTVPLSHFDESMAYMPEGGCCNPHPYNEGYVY
Chain of ELF4 (Q99607 whole entry): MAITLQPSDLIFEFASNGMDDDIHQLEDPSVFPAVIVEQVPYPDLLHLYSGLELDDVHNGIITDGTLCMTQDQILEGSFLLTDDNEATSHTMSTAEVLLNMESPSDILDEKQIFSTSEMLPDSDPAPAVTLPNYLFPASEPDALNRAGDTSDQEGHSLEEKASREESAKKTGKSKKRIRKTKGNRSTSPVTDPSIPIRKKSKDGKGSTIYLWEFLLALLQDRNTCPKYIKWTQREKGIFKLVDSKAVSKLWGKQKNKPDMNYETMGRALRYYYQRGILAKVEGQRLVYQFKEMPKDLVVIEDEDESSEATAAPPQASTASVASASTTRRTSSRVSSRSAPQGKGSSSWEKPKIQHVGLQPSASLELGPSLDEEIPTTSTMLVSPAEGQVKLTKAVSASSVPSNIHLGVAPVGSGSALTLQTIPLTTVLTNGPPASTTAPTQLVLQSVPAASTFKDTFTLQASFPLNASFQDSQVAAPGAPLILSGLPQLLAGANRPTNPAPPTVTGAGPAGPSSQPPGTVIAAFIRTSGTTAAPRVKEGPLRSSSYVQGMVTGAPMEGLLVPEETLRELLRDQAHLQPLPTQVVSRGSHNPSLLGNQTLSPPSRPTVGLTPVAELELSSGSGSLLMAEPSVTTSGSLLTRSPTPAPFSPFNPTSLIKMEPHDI

As for TATTCT, the binding signal was 1.27 fold enrichment (6-mer frequency, TF over GST control) in experiment [1]; 1.33 fold enrichment (6-mer frequency, TF over GST control) in experiment [2]; 2.77 fold enrichment (6-mer frequency, TF over GST control) in experiment [3]; 1.28 fold enrichment (6-mer frequency, TF over GST control) in experiment [4]; 1.38 fold enrichment (6-mer frequency, TF over GST control) in experiment [5]; 1.37 fold enrichment (6-mer frequency, TF over GST control) in experiment [6]. For the same sequence, the binding signal is 1.29 fold enrichment (6-mer frequency, TF over GST control) in experiment [7]; 1.38 fold enrichment (6-mer frequency, TF over GST control) in experiment [8]; 1.9 fold enrichment (6-mer frequency, TF over GST control) in experiment [9]; 1.4 fold enrichment (6-mer frequency, TF over GST control) in experiment [10]; 1.22 fold enrichment (6-mer frequency, TF over GST control) in [11]; 1.35 fold enrichment (6-mer frequency, TF over GST control) in experiment [12]. For the same sequence, the binding signal in experiment [13] is 1.36 fold enrichment (6-mer frequency, TF over GST control); in experiment [14] it was 1.34 fold enrichment (6-mer frequency, TF over GST control); in experiment [15], 1.42 fold enrichment (6-mer frequency, TF over GST control); in experiment [16], 1.32 fold enrichment (6-mer frequency, TF over GST control); in experiment [17] it was 1.31 fold enrichment (6-mer frequency, TF over GST control); in [18], 1.4 fold enrichment (6-mer frequency, TF over GST control).
